High-throughput results from PubChem.
This is one part of a sample in which hits are shown more often than they occur.
NS1 inh – influenza NS1 inhibition. actives 0.4% (n = 270,000). Potency, µM (top dose mostly 46.1 µM); also: actives are rising curves; nearly all actives have a fitted effect of over 50% in size
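A cell-based growth assay was used: compounds that relieve NS1-induced slow growth of budding yeast raise OD600. Assay medium was yeast nitrogen base with ammonium sulphate and -URA supplement, pH 6.0, with 2% galactose.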
TbPYK inhibitor – inhibitors of Trypanosoma brucei pyruvate kinase; Q57TT1; TbPYK enzyme, Kinase-Glo Plus ATP luminescence, 45 min; Potency, µM (highest dose often 76.8 µM), actives largely listed as inhibitors; actives 0.12% (n = 410,000); active = well fitted curve in the direction sought with a large enough effect; inconclusive = small, poorly fitted or top-dose-only effect, or another doubt; inactive = no such curve, though single readings can be large; an effect the other way counts as inactive or inconclusive; also: nearly all actives have a fitted effect of over 50% in size
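In this concentration-response screen, enzyme-free wells defined baseline while DMSO plates tracked drift. Each reaction combined TbPYK, substrate, compound and 130 uM ADP for 45 min at room temperature. Kinase-Glo Plus luminescence gave the signal.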
CHX counter – counter-screen for Shiga toxin inhibitors: cycloheximide protein synthesis inhibition; cell reporter, cycloheximide protein synthesis inhibition counterscreen; max response, %; actives 12% (n = 300,000); AID 2314; in the data active = max response mostly above about 13%, no sharp cut-off; inactive = mostly below about 14%; also: read at 38.3 µM for the half of the compounds with a filed dose
LmPK inhibitor – blocks Leishmania mexicana pyruvate kinase activity. Q27686. purified LmPK, Kinase-Glo ATP luminescence, 1 h. Potency, µM (doses to about 57.5 µM), actives largely listed as inhibitors. actives 0.37% (n = 290,000); active = well fitted curve in the direction sought with a large enough effect; inconclusive = small, poorly fitted or top-dose-only effect, or another doubt; inactive = no such curve, though single readings can be large; an effect the other way counts as inactive or inconclusive
Target sequence (Q27686 whole entry, looked up): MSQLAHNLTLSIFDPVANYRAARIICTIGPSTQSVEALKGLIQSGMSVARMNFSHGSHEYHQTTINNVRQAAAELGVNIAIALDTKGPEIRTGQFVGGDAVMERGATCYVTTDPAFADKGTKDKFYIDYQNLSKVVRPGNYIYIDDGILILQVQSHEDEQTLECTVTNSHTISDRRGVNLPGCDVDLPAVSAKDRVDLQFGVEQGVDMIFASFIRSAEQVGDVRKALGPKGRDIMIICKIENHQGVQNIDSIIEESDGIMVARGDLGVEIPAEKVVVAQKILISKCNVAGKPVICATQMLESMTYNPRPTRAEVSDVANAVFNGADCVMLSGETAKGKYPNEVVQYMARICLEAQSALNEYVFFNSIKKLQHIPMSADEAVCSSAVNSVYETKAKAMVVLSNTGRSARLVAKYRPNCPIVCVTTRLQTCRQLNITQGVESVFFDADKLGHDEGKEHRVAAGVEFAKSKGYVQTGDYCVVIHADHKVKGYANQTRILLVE
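Purified LmPK (0.1 nM) with 0.5 mM PEP and 0.1 mM ADP in imidazole buffer pH 7.2 with MgCl2/KCl, 1 h at room temperature. ATP formed was read by luciferase luminescence and normalized to no-enzyme and uninhibited controls.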
SARS PLpro yeast – inhibitors of SARS-CoV papain-like protease in yeast. Potency, µM (titrated, usually from 32.9 µM), usual class: activators. AID 485353. actives 0.19% (n = 330,000). S. cerevisiae expressing SARS-CoV PLpro, growth rescue; also: nearly all actives have a fitted effect of over 55% in size
Shiga toxin inh – blocks Shiga toxin action in Vero cells; Vero cells, Shiga toxin protein synthesis inhibition reporter; inhibition, % at 38.7 µM; actives 9.2% (n = 290,000); in the data active = inhibition mostly above about 28%, no sharp cut-off; inactive = mostly below about 43%
Hits are given with their value; - = inactive; ? = inconclusive; . = no result shown; ! = not confirmed by another sample; [ ] = remark or other dose. Unless noted, calls follow the shape of the full dose curve.

SMILES | NS1 inh | TbPYK inhibitor | CHX counter | LmPK inhibitor | SARS PLpro yeast | Shiga toxin inh
COC(=O)c1c(-c2ccccc2)csc1NC(=O)c1ccco1 | - | - | 70.7 | - | - | 153.3
O=C(CSc1nncs1)Nc1ccc2c(c1)OCO2 | . | - | 25 | - | - | -
CC(OC(=O)c1c2c(nc3ccccc13)/C(=C\c1ccc3c(c1)OCO3)CCC2)C(=O)Nc1ccc(S(N)(=O)=O)cc1 (stereo not drawn) | 11.2µM | - | 41.7 | - | - | 48.9
Cc1cc(Cl)ccc1NS(=O)(=O)c1c(C(=O)N2CCCCCC2)c(C)n(C)c1C | . | - | . | . | . | .
O=C(O)c1ccnc(SCC(=O)c2ccccc2)c1 | - | - | - | - | - | -
C=CCc1cc(F)c(S(=O)(=O)N2CCN(S(=O)(=O)c3ccc4c(c3)OCCO4)CC2)cc1F | . | . | - | . | . | -
c1ccc(OCCn2c(COc3ccccc3)nc3ccccc32)cc1 | . | - | . | . | . | .
COc1ccc([C@H]2[C@H](C(=O)OC(C)(C)C)N3N=Cc4ccccc4C3C23C(=O)c2ccccc2C3=O)c(OC)c1 (stereo partly drawn) | - | - | 18 | - | - | 45
O=C(CCC1COc2ccccc2O1)Nc1ccc(Cl)cn1 (stereo not drawn) | - | - | 14.4 | - | - | 31.3
Cc1ccc(NC(=O)C2CCCN2S(=O)(=O)c2cccc3nsnc23)c(Br)c1 (stereo not drawn) | . | - | . | . | . | .
Cc1nnc(NC(=O)C2c3ccccc3Oc3ccccc32)s1 | - | ? | - | - | - | -
O=C(CCNC(=O)C1CCN(S(=O)(=O)c2ccc(F)cc2)CC1)NCc1ccccc1 | - | - | - | - | - | -
CCN(CC)C(=O)C1CC(c2ccc(OC)cc2)=NO1 (stereo not drawn) | - | - | 40.5 | - | - | 82.4
Oc1c(CNc2ccccc2)cc(COCc2ccccc2)c2cccnc12 | . | - | . | . | 4.47µM! | .
Nc1ccccc1-c1nnc(-c2ccccc2N)n1N | - | - | 38 | - | - | 57
Cc1ccccc1-c1nc(CS(=O)(=O)CC(=O)NCCN2CCCC2)c(C)o1 | - | - | - | - | - | -
O=C(COC(=O)c1ccccc1F)c1ccc(-n2nncc2-c2ccco2)cc1 | - | - | 20.8 | - | - | -
N/C(=N\OC(=O)c1cccc([N+](=O)[O-])c1)c1ccccn1 | . | - | 37 | - | - | 114
Nc1cccc(-c2cn3cc(C(F)(F)F)cc(Cl)c3n2)c1 | - | - | 36.4 | - | - | 64.0
Cc1ccc(CCNC(=O)CSCc2ccc(F)cc2)cc1 | - | - | - | - | - | -
CC(C)c1ccc(NC(=O)Cn2c(=O)oc3ccccc32)cc1 | - | - | - | - | - | 31.8
N/C(=N\OC(=O)CCCOc1ccccc1)c1ccc(Br)cc1 | - | - | - | - | - | -
N#C/C(=C\c1cccc([N+](=O)[O-])c1)C(=O)Nc1cccnc1 | . | - | - | - | - | -
COc1cc2ccccc2cc1C(=O)Nc1nccs1 | - | - | 27 | - | - | 49
Cc1ccc(O)c(-c2cc(C(F)(F)F)[nH]n2)c1 | - | - | - | - | - | -
SMILES | NS1 inh | TbPYK inhibitor | CHX counter | LmPK inhibitor | SARS PLpro yeast | Shiga toxin inh
Cc1cccc(NC(=O)c2c(C)cc(C)nc2SCC(=O)c2ccccc2)c1 | . | - | . | . | . | .
O=C1C2C3C=CC(C4CC34)C2C(=O)N1/N=C/c1ccc(-c2ccc(F)cc2[N+](=O)[O-])o1 (stereo not drawn) | - | - | 31 | - | - | -
CSc1ccccc1NC(=O)Nc1ccc(F)c(Cl)c1 | - | - | 34 | - | - | 61
Cc1ccc(N=c2sc(C)c(C)n2C)cc1 | - | - | 70 | - | - | 80
S=c1[nH]nc(CNc2ccc(Cl)cc2)n1Cc1ccccc1 | - | ? | - | ? | - | -
CCCOc1cccc(-c2cc(C(=O)N/N=C/c3ccccn3)c3ccccc3n2)c1 | - | - | 21 | - | - | 42
CCc1ccc(NC(=O)C2CCCCC2C(=O)O)cc1 (stereo not drawn) | - | - | - | - | - | -
O=c1c(-c2cc(F)cc(F)c2)nc2cnc(Oc3ccccc3)nc2n1C1CC1 | . | - | . | . | . | .
CC(=O)c1ccc(N2CCN(C(=O)c3cc4ccc5cccnc5c4[nH]3)CC2)cc1 | . | - | . | . | . | .
CC(=O)N1c2ccccc2C(=O)C1N(C)c1ccc(C)cc1 (stereo not drawn) | - | - | 32.8 | - | - | 44.6
CN1CCc2c(sc3c2C(=O)NC(c2ccc(OC(=O)c4ccc(Cl)cc4)cc2)N3)C1 (stereo not drawn) | . | - | . | . | . | .
COCCn1c(SCC(=O)N2CCCC2)nnc1-c1ccoc1C | - | - | - | - | - | 82.2
Cc1nc(CSc2ccc(Cl)cc2)cs1 | - | - | 36 | - | - | 111
